Laboratory results published in PubChem BioAssay AID2563 (Broad Institute, 2010).
The whole screen tested about 290,000 compounds, of which about 800 (0.28%) were called active.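 Rule for the calls: active = fall in fluorescence gain of 50% or more versus controls, with final raw signal at or below 3038400; inconclusive = same 50% fall but final raw signal above 3038400; inactive = fall in fluorescence gain under 50%.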 Many of the other results were omitted from the sample, so actives are more common in it than they were.

The compounds below were run against CAAX prenyl protease 2 (Saccharomyces cerevisiae (strain ATCC 204508 / S288c)) (UniProt Q03530) (assay: yeast Rce1p protease inhibitors, primary screen, biochemical, fluorescence, cell-free homogeneous (AID 2563)). Settings: yeast membranes, quenched prenylated peptide cleavage fluorescence.
CAAX prenyl protease 2 (Saccharomyces cerevisiae (strain ATCC 204508 / S288c)), sequence (Q03530 whole entry, looked up): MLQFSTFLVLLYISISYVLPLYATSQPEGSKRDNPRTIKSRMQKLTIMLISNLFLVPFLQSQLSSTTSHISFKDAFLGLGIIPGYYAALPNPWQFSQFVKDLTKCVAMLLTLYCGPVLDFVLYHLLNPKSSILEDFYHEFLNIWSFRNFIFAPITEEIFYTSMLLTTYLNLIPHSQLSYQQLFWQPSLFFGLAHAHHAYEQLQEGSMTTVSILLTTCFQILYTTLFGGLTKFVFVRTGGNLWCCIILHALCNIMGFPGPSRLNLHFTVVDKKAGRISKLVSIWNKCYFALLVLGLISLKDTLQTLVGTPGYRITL

SMILES | outcome
CC(C)CN(C(=O)COC(=O)c1ccc2ccccc2c1)c1c(N)n(Cc2ccccc2)c(=O)[nH]c1=O | inactive
COc1ccc(NS(=O)(=O)c2ccc(C)c(C(=O)NCC(c3cccs3)N3CCOCC3)c2)cc1 (stereo not drawn) | inactive
CCOC(=O)NN1C(=O)c2ccccc2NC1c1cccc(O)c1 (stereo not drawn) | inactive
CC(=O)NN1C(=O)c2ccccc2NC1c1ccccc1 (stereo not drawn) | active
CN(C)c1ccc(C2Nc3ccccc3C(=O)N2NS(=O)(=O)c2ccccc2)cc1 (stereo not drawn) | inactive
COCCn1c(SC(C)C(=O)NC2CC2)nnc1-c1cccc(C)c1 (stereo not drawn) | inactive
CC(C)(C)S(=O)(=O)c1ccccc1-c1noc(-c2ccccc2)c1C(N)=O | inactive
CCn1c(SC(C)C(=O)Nc2ccc(N3CCOCC3)cc2)nnc1-c1ccco1 (stereo not drawn) | inactive
Cc1ccc(C(=O)N/N=C/c2cccc3ccccc23)cn1 | inactive
CCCCCN(C(=O)CCC(=O)OCC(=O)NC1CCC(C)CC1)c1c(N)n(CCCC)c(=O)[nH]c1=O (stereo not drawn) | inactive
COc1ccc(C)cc1S(=O)(=O)Nc1cc2c3c(c1)CCC(=O)N3CCC2 | inactive
CCCc1cc(=O)[nH]c(SCC(=O)c2c(N)n(CC(C)C)c(=O)n(C)c2=O)n1 | inactive
O=C(CN1C(=O)NC2(CCCC2)C1=O)OCCOc1ccc(F)cc1 | inactive
CCN1CCN(c2ccc(S(=O)(=O)N3CCCCC3)cc2NC(=O)c2cccc(NC(C)=O)c2)CC1 | inactive
Cc1onc(-c2ccccc2Cl)c1C(=O)N(Cc1ccc(N(C)C)cc1)C(C)C | inactive
CCc1noc(C)c1C(=O)Nc1nc2ccc(OC)cc2s1 | inactive
COC(C[C@@H](O)C[C@@H](O)[C@H](C)OCc1ccccc1)OC | inactive
COC(C[C@H](O)CC(=O)[C@@H](C)OCc1ccccc1)OC | inactive
COC(C[C@@H](O)C[C@H](O)[C@H](C)OCc1ccccc1)OC | active
Cc1ccc2nnn(Cc3cccc(C(C)(C)C)c3O)c2c1 | inactive
Cc1ccc2nc(NC(=O)CSc3nc(=O)n(CCCN(C)C)c4c3CCC4)sc2c1 | inactive

SMILES | outcome
O=C(NCC(=O)N1CCCC(C(F)(F)F)C1)c1ccccc1F (stereo not drawn) | inactive
Cc1nc(N2CCN(c3ccccn3)CC2)c2c(C)c(C(=O)Nc3ccc(F)cc3)sc2n1 | inactive
Cc1nc(N2CCOCC2)c2c(C)c(C(=O)Nc3ccc(C(F)(F)F)cc3)sc2n1 | active
Cc1nc(N2CCN(c3ccccn3)CC2)c2c(C)c(C(=O)Nc3ccc(F)c(Cl)c3)sc2n1 | inactive
Cc1c(C)n2c(SCC(=O)N3CCCC3)nnc2[nH]c1=O | inactive
Cc1cc(/C=N/n2cnnc2)c(C)n1-c1ccc2ncccc2c1 | inactive
Cc1nn(C)cc1C(=O)c1ccccc1 | inactive
Cc1cccc([C@@H]2[C@@H]3C(=O)N(Cc4ccccc4)C(=O)[C@@H]3[C@]3(Cc4ccc(Cl)cc4)C(=O)N(c4cccc(Cl)c4)C(=O)N23)c1 | inactive
C=CCNC(=O)C1CC2c3ccccc3C1c1ccccc12 (stereo not drawn) | inactive
COc1ccc(S(=O)(=O)Nc2ccc3oc(C)c(C(C)=O)c3c2)cc1 | inactive
CC(=O)c1c(C)oc2ccc(NS(=O)(=O)c3ccc(C(=O)O)cc3)cc12 | active
CC(=O)c1c(C)oc2ccc(NS(=O)(=O)c3ccccc3)cc12 | inactive
COc1ccccc1CNC(=O)COn1nnc2ccc(S(=O)(=O)N3CCOCC3)cc21 | inactive
CCc1cccc(NC(=O)COC(=O)C2CCN(c3ccc(C(F)(F)F)cn3)CC2)c1 | inactive
O=C(NCC(c1cccs1)N1CCOCC1)c1cc(Cl)ccc1[N+](=O)[O-] (stereo not drawn) | inactive
Cc1ccc(S(=O)(=O)N2CCC(C(=O)NCCC3=CCCCC3)CC2)cc1C | inactive
O=C(CCC(=O)c1cccs1)Nc1nc2ccccc2s1 | inactive
CC12CCC(=O)N1C(C(=O)Nc1ccc(F)c(F)c1F)CS2 (stereo not drawn) | inactive
COc1cc2ccccc2cc1C(=O)N1CCOCC1 | inactive
COc1ccc(S(=O)(=O)NCc2cccnc2)cc1NC(=O)c1ccc(C)cc1 | inactive
COc1ccc(/C=N/NC(=O)c2ccc(Cl)cc2)cc1COC(C)=O | active

SMILES | outcome
COc1cccc(OCc2cc(/C=N/NC(=O)c3nc(Cl)c(Cl)c(N)c3Cl)ccc2OC)c1 | inactive
COc1ccc(/C=N/NC(=O)c2ccccc2)cc1OS(=O)(=O)c1ccccc1 | inactive
CCOC(=O)N1CCN(C(=O)c2ccccc2SCC(=O)NCC2CCCCC2)CC1 | inactive
COc1ccccc1C(CNC(=O)c1cccc(NS(=O)(=O)c2ccc(Br)cc2)c1)N(C)C (stereo not drawn) | inactive
CCOc1ccc(CCNC(=O)CN2C(=O)NC3(CCc4ccccc43)C2=O)cc1OCC (stereo not drawn) | inactive
COc1ccccc1NC(=O)C(C)OC(=O)c1ccc(-n2cnnn2)cc1 (stereo not drawn) | inactive
COc1ccc(C(=NN)c2ccc(OC)cc2)cc1 | inactive
CCCCn1c(N)c(N(Cc2ccccc2OC)C(=O)COc2cc(C)ccc2Cl)c(=O)[nH]c1=O | inactive
COc1ccc(NC(=O)CN(C)C(=O)c2n[nH]c3ccccc23)cc1 | inactive
CCN(CC)c1ccc(S(=O)(=O)N2CCCCC2)cc1NC(=O)C1=COCCO1 | inactive
CCCCn1c(N)c(N(CC(C)C)C(=O)c2cnc(C)cn2)c(=O)[nH]c1=O | inactive
Cc1cccc(N(Cc2ccccc2)C(=O)c2cc(S(=O)(=O)N3CCOCC3)ccc2F)c1 | inactive
Cc1ccc(C)c(NC(=O)COC(=O)Cn2c(C)csc2=O)c1 | inactive
COc1ccc(-c2ccc3nnc(SCC(=O)Nc4ccc(NC(C)=O)cc4)n3n2)cc1 | inactive
COc1ccc(C2CC(c3ccc([N+](=O)[O-])cc3)=NN2C(C)=O)cc1 (stereo not drawn) | inactive
COc1ccc(C2=NN(C(=O)c3cccnc3)C(c3ccccc3)C2)cc1 (stereo not drawn) | inactive
COc1ccc(C2CC(c3ccccc3)=NN2C(=O)c2ccc(Cl)c([N+](=O)[O-])c2)cc1 (stereo not drawn) | active
COc1ccc(S(=O)(=O)NCC(c2ccco2)N2CCOCC2)cc1 (stereo not drawn) | inactive
CCCCNC(=O)c1cn(CC)c2cc(N3CCN(C(=O)c4ccco4)CC3)c(F)cc2c1=O | inactive
CCn1cc(C(=O)NCCO)c(=O)c2cc(F)c(N3CCN(C)CC3)cc21 | active
CN1CCN(c2cc3c(cc2F)c(=O)c(C(=O)O)cn3CCF)CC1 | inactive
